Drawing on PubChem BioAssay (NCI), this text covers growth for 9 compounds.

Some test systems named below: HT29 colon; SNB-19 CNS; U251 CNS; PC-3 prostate; SK-MEL-5 melanoma; UACC-62 melanoma; LOX IMVI melanoma; SK-MEL-28 melanoma; SK-MEL-2 melanoma; EKVX NSCLC; SN12C renal; UO-31 renal; TK-10 renal; ACHN renal; CAKI-1 renal; CCRF-CEM leukemia; MOLT-4 leukemia; SR leukemia; A498 renal; SNB-75 CNS.
What all share (assay): NCI-60 one-dose screen, 48 h (100 = growth as untreated, 0 = no growth, -100 = all killed)
Conditions in all cases: 10 µM unless noted

About 83,000 compounds went through this panel and 20% of them were active in at least one assay; those are over-represented in the sample as a whole.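 Step 1: grow cells in 96-well plates. Step 2: add test compound at a single concentration. Step 3: incubate 48 h. Step 4: record percent growth.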 Values without a mark were called inactive. Calls of active or inactive are those of the source. Rule for the calls: active = growth percent below 10; inactive = the rest.

`COc1ccc2nc(-c3ccc(-n4cncc4-c4ccc(OC)c(N)c4)cc3)sc2c1`: the growth in the experiment on HT29 colon was 96.8%; with SNB-19 CNS, 98.6%; in the experiment on U251 CNS, 105%; in the experiment with PC-3 prostate, 84.6%; in the experiment on SK-MEL-5 melanoma it was 105%; in the experiment with UACC-62 melanoma, 101%. The growth in the experiment on LOX IMVI melanoma is 113%; in the experiment on SK-MEL-28 melanoma, 106%; in the experiment with SK-MEL-2 melanoma, 112%; in the experiment with EKVX NSCLC it was 109%; in the experiment on SN12C renal, 111%; with UO-31 renal, 70.1%. The growth with TK-10 renal is 114%; in the experiment on ACHN renal it was 103%; in the experiment on CAKI-1 renal, 106%; in the experiment with CCRF-CEM leukemia, 95.6%; in the experiment with MOLT-4 leukemia, 66.3%; with SR leukemia, 69.3%.

For `Clc1nc(Cl)c2ncn(-c3ccccc3)c2n1`, the growth in the experiment on HT29 colon was 43.4%; in the experiment with SNB-19 CNS, 103%; in the experiment on U251 CNS, 42.7%; with PC-3 prostate, 95.7%; in the experiment on SK-MEL-5 melanoma, 78.6%; with UACC-62 melanoma, 69%. In addition, the growth with LOX IMVI melanoma was 0.438% (active); with SK-MEL-28 melanoma, 91.1%; in the experiment with SK-MEL-2 melanoma, 17.8%; in the experiment on EKVX NSCLC it was 73.3%; in the experiment with SN12C renal, 82%; in the experiment on UO-31 renal it was -77.3% (active). Further, the growth in the experiment with TK-10 renal is 71.9%; with ACHN renal it was 68.6%; with CAKI-1 renal, -79.9% (active); in the experiment with CCRF-CEM leukemia, 80.3%; in the experiment on MOLT-4 leukemia, 44.2%; in the experiment on SR leukemia, 39%.

Turning to `CN1C(=O)C(=Cc2cn(Cc3ccccc3)c3ccc(Br)cc23)C(=O)N(C)C1=O`, the growth in the experiment on HT29 colon was 101%; with SNB-19 CNS, 98.6%; in the experiment with U251 CNS, 97.5%; with PC-3 prostate, 89.1%; with UACC-62 melanoma it was 73.3%; with LOX IMVI melanoma, 102%. The growth is 113% with SK-MEL-28 melanoma; 107% with SK-MEL-2 melanoma; 108% in the experiment with EKVX NSCLC; 96.6% in the experiment on SN12C renal; 90.1% with UO-31 renal; 58.3% in the experiment with TK-10 renal. Further, the growth in the experiment with ACHN renal was 96.3%; in the experiment with CAKI-1 renal it was 97.1%; with A498 renal it was -91.3% (active); in the experiment with CCRF-CEM leukemia, 101%; with MOLT-4 leukemia, 87.6%.

`CC(c1ccccn1)C(C)(O)C(C)c1ccccn1` (centres undefined): the growth was 99.7% in the experiment with SNB-75 CNS; 98.9% in the experiment with SNB-19 CNS; 98.7% in the experiment on U251 CNS; 98.9% with PC-3 prostate; 105% with SK-MEL-5 melanoma; 95.6% in the experiment with UACC-62 melanoma. In addition, the growth was 95.6% in the experiment on LOX IMVI melanoma; 111% in the experiment with SK-MEL-28 melanoma; 105% in the experiment with SK-MEL-2 melanoma; 95.3% with EKVX NSCLC; 103% in the experiment with SN12C renal; 90.2% in the experiment with UO-31 renal. Besides, the growth is 99.6% in the experiment with TK-10 renal; 103% in the experiment with ACHN renal; 104% in the experiment on CAKI-1 renal; 105% with A498 renal; 114% in the experiment with CCRF-CEM leukemia; 65.1% in the experiment on MOLT-4 leukemia.

Turning to `Nc1nc(SCC2(CCl)COC2)c2[nH]cnc2n1`, the growth is 99.2% with HT29 colon; 99.2% with SNB-19 CNS; 101% in the experiment on U251 CNS; 93.5% in the experiment with PC-3 prostate; 107% in the experiment on SK-MEL-5 melanoma; 96.2% in the experiment on UACC-62 melanoma. Further, the growth is 95.8% in the experiment on LOX IMVI melanoma; 103% in the experiment on SK-MEL-28 melanoma; 107% with EKVX NSCLC; 100% with SN12C renal; 75.9% with UO-31 renal; 102% in the experiment on TK-10 renal. In addition, the growth with ACHN renal was 95.7%; with CAKI-1 renal, 105%; with CCRF-CEM leukemia, 101%; in the experiment with MOLT-4 leukemia, 89%; in the experiment on SR leukemia, 83.8%.

As to `COc1ccc2c(c1)[nH]c(=O)c1c3cc(OC)c(OC)cc3cn21`, the growth in the experiment with SNB-75 CNS was 72%; in the experiment with SNB-19 CNS, 31.3%; in the experiment with U251 CNS, -22.4% (active); in the experiment with PC-3 prostate, -90.8% (active); in the experiment on SK-MEL-5 melanoma, -6.64% (active); with UACC-62 melanoma, 48.9%. The growth with LOX IMVI melanoma is 9.3% (active); in the experiment with SK-MEL-28 melanoma it was 61.1%; in the experiment with SK-MEL-2 melanoma, 6.58% (active); in the experiment on EKVX NSCLC it was 36.9%; in the experiment on SN12C renal it was 35.6%; with UO-31 renal, 35.1%. The growth in the experiment with TK-10 renal is 27.1%; with ACHN renal, 24.7%; in the experiment with CAKI-1 renal, -9.25% (active); in the experiment on A498 renal it was 34.4%; in the experiment with CCRF-CEM leukemia, -83.5% (active); in the experiment with MOLT-4 leukemia, 7.2% (active). Moreover, in the experiment with SR leukemia, the growth was 64.9%.

As for `CN1C(=O)/C(=C/c2nc(-c3cccc(F)c3)n3ccccc23)c2ccccc21`, the growth in the experiment on HT29 colon is 89%; in the experiment on SNB-19 CNS, 76.8%; in the experiment on U251 CNS it was 56.7%; in the experiment with PC-3 prostate it was 81.6%; with SK-MEL-5 melanoma it was 64%; in the experiment with UACC-62 melanoma it was 71.3%. For the same compound, the growth was 48.8% with LOX IMVI melanoma; 89.1% with SK-MEL-28 melanoma; 68.2% with SK-MEL-2 melanoma; 79% in the experiment on EKVX NSCLC; 85.9% with SN12C renal; 89.8% in the experiment on UO-31 renal. Besides, the growth with TK-10 renal was 61.7%; with ACHN renal, 39.9%; in the experiment with CAKI-1 renal it was 68%; in the experiment with MOLT-4 leukemia, 71.6%; with SR leukemia it was 60.5%.

As to `S=C(Nc1ccc(C2=NCCN2)cc1)Nc1ccc(C2=NCCN2)cc1`, the growth is 110% in the experiment with SNB-75 CNS; 105% in the experiment with SNB-19 CNS; 97.9% with U251 CNS; 100% with PC-3 prostate; 96.6% in the experiment with SK-MEL-5 melanoma; 107% in the experiment with UACC-62 melanoma. Besides, the growth in the experiment with LOX IMVI melanoma is 96.7%; in the experiment with SK-MEL-28 melanoma, 110%; with SK-MEL-2 melanoma it was 111%; in the experiment with EKVX NSCLC, 91.9%; in the experiment on SN12C renal, 98.9%; in the experiment on UO-31 renal it was 83.4%. Also, the growth with TK-10 renal is 100%; in the experiment on ACHN renal, 99.2%; in the experiment with CAKI-1 renal, 93.9%; in the experiment with A498 renal it was 101%; with CCRF-CEM leukemia, 104%; in the experiment on MOLT-4 leukemia, 93.6%. Further, the growth in the experiment on SR leukemia was 90.4%.

For the compound `COC(=O)[C@]1(CCSC)N[C@H](c2cn(-c3ccccc3)nc2C)[C@@H]2C(=O)N(c3ccccc3)C(=O)[C@@H]21`, the growth in the experiment on SNB-75 CNS was 86%; in the experiment on SNB-19 CNS it was 109%; with U251 CNS it was 105%; in the experiment on PC-3 prostate it was 101%; with SK-MEL-5 melanoma, 101%; with UACC-62 melanoma it was 102%. Also, the growth in the experiment on LOX IMVI melanoma is 96.1%; in the experiment on SK-MEL-28 melanoma it was 109%; in the experiment on SK-MEL-2 melanoma, 121%; in the experiment on EKVX NSCLC it was 107%; in the experiment on SN12C renal, 103%; in the experiment with UO-31 renal, 90.9%. For the same compound, the growth is 118% in the experiment with TK-10 renal, 113% in the experiment with ACHN renal, 101% in the experiment on CAKI-1 renal and 93% in the experiment with A498 renal.
